# Columns and labels:
# [1] = biological target: T1, 3-phosphoinositide-dependent protein kinase 1 (Homo sapiens) (UniProt O15530); details: at 0.1 µM;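 also: values are mean inhibition of PDK1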
# T1 sequence (whole entry): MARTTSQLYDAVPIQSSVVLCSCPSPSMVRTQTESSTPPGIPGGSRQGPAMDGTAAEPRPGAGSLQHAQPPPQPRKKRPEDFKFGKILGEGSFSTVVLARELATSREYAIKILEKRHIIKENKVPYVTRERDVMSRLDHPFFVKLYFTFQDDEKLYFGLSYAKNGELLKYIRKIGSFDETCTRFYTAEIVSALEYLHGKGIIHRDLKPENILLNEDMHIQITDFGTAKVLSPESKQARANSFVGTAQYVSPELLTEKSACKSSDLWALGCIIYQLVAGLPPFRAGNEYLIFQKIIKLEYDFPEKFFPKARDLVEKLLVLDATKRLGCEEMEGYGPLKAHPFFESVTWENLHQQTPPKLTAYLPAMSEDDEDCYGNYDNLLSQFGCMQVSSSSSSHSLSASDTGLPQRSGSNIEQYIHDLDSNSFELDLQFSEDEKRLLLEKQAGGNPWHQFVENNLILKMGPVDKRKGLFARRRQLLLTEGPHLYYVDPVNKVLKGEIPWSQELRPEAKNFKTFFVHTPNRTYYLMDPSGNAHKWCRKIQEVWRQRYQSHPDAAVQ
# [2] = biological target: cAMP-dependent protein kinase catalytic subunit alpha (Homo sapiens) (UniProt P17612); details: at 0.1 µM
# [3] = biological target: cAMP-dependent protein kinase catalytic subunit alpha (Homo sapiens) (UniProt P17612); details: at 1 µM
# [4] = biological target: Protein kinase C alpha type (Homo sapiens) (UniProt P17252); details: at 0.1 µM
# [5] = biological target: Protein kinase C alpha type (Homo sapiens) (UniProt P17252); details: at 1 µM
# [6] = biological target: Protein kinase C beta type (Homo sapiens) (UniProt P05771); details: at 0.1 µM
# [7] = biological target: Protein kinase C beta type (Homo sapiens) (UniProt P05771); details: at 1 µM
# [8] = biological target: Protein kinase C eta type (Homo sapiens) (UniProt P24723); details: at 0.1 µM
# [9] = biological target: Protein kinase C eta type (Homo sapiens) (UniProt P24723); details: at 1 µM
# [10] = biological target: Protein kinase C gamma type (Homo sapiens) (UniProt P05129); details: at 0.1 µM
# [11] = biological target: Protein kinase C gamma type (Homo sapiens) (UniProt P05129); details: at 1 µM
# [12] = biological target: T2, Protein kinase C iota type (Homo sapiens) (UniProt P41743); details: at 0.1 µM
# T2 sequence (whole entry): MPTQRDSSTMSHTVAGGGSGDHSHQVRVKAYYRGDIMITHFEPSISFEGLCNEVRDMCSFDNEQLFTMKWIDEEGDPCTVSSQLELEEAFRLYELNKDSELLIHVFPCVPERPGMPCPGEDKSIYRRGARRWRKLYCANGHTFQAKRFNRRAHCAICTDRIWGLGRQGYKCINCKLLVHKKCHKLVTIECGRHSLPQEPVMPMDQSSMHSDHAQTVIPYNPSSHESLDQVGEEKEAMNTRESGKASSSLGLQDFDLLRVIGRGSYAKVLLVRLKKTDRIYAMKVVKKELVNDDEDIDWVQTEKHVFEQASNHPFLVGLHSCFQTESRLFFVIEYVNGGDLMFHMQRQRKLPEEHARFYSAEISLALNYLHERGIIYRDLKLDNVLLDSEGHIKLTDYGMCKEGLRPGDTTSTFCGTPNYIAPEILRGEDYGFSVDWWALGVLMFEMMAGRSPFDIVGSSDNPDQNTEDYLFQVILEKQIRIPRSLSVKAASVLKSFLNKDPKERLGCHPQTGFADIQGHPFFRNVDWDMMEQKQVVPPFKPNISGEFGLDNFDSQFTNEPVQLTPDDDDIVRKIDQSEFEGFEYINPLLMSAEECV
# [13] = biological target: T2, Protein kinase C iota type (Homo sapiens); details: at 1 µM
# [14] = biological target: Protein kinase C theta type (Homo sapiens) (UniProt Q04759); details: at 0.1 µM
# [15] = biological target: Protein kinase C theta type (Homo sapiens) (UniProt Q04759); details: at 1 µM
# [16] = biological target: Protein kinase C beta type (Homo sapiens) (UniProt P05771); details: at 0.1 µM; remark: listed apart in the source
# [17] = biological target: Protein kinase C beta type (Homo sapiens) (UniProt P05771); details: at 1 µM; remark: listed apart in the source
# [18] = biological target: T3, Serine/threonine-protein kinase D1 (Homo sapiens) (UniProt Q15139); details: at 0.1 µM
# T3 sequence (whole entry): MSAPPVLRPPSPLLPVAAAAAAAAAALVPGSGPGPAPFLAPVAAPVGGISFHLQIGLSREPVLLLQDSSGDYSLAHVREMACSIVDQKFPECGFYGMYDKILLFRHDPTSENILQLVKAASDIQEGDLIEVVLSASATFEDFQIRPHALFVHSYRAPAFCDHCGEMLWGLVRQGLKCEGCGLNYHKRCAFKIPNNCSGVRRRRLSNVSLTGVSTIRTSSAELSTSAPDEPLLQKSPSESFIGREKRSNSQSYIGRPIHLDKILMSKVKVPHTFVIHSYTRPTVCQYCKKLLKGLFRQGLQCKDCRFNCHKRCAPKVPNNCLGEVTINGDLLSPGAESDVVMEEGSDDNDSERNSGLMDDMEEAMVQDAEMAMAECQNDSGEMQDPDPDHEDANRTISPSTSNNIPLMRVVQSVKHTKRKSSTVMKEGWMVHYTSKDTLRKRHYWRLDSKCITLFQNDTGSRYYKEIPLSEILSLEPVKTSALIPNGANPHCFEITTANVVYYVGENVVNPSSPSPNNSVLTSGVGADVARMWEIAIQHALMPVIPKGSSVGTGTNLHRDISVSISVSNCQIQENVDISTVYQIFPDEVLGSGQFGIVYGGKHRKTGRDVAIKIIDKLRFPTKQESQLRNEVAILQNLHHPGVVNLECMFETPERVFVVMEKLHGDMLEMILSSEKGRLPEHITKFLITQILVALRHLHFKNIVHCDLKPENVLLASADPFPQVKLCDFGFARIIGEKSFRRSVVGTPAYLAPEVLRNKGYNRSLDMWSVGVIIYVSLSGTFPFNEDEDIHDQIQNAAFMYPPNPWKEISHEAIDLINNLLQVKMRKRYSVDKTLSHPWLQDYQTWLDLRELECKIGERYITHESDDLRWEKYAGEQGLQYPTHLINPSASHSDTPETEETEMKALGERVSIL
# [19] = biological target: T3, Serine/threonine-protein kinase D1 (Homo sapiens); details: at 1 µM
# [20] = biological target: T4, Serine/threonine-protein kinase D2 (Homo sapiens) (UniProt Q9BZL6); details: at 0.1 µM;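 also: reported percent inhibition values are means, part of the GSK PKIS kinase panel screen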
# T4 sequence (whole entry): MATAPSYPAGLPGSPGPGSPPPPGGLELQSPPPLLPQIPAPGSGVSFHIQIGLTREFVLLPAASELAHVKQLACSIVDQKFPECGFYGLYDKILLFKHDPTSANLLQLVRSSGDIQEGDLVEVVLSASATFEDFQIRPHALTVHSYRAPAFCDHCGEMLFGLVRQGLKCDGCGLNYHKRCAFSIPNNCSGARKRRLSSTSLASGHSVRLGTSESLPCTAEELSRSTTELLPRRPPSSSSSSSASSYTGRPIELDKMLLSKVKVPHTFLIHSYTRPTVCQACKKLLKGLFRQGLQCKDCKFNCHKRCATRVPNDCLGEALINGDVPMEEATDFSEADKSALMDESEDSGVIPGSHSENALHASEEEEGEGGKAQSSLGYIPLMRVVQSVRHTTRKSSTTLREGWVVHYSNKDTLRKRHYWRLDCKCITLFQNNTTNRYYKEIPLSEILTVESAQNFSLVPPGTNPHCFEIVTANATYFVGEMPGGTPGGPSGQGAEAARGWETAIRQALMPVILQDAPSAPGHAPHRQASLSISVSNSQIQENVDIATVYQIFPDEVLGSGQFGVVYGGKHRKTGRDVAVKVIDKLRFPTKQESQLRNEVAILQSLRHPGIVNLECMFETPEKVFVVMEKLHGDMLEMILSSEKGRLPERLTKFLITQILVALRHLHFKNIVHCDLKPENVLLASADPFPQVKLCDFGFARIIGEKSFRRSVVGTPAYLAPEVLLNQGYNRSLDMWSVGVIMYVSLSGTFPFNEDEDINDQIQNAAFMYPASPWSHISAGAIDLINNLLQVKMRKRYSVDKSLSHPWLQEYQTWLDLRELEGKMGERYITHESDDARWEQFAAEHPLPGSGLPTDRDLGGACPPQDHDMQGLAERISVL
# Chain of Protein kinase C eta type (Homo sapiens) (P24723 whole entry): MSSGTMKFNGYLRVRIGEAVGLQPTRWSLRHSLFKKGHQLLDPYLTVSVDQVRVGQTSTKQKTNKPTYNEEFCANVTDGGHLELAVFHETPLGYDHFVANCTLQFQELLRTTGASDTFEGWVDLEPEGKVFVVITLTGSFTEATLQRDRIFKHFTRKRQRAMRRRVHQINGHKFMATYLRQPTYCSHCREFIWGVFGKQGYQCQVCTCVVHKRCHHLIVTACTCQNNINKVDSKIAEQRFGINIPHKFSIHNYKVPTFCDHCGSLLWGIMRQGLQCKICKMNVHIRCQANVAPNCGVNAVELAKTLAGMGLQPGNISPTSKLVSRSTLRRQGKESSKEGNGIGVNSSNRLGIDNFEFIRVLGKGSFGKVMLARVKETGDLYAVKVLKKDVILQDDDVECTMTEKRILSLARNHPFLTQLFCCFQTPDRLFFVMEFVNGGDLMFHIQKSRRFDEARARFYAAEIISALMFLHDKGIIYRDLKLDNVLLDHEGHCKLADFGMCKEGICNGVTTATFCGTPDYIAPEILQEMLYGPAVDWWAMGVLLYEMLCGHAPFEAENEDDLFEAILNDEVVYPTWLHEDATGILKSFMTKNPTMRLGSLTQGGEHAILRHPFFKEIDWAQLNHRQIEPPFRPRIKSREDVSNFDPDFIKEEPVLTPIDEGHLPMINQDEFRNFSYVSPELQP
# Chain of Protein kinase C beta type (Homo sapiens) (P05771 2-671 limits assumed): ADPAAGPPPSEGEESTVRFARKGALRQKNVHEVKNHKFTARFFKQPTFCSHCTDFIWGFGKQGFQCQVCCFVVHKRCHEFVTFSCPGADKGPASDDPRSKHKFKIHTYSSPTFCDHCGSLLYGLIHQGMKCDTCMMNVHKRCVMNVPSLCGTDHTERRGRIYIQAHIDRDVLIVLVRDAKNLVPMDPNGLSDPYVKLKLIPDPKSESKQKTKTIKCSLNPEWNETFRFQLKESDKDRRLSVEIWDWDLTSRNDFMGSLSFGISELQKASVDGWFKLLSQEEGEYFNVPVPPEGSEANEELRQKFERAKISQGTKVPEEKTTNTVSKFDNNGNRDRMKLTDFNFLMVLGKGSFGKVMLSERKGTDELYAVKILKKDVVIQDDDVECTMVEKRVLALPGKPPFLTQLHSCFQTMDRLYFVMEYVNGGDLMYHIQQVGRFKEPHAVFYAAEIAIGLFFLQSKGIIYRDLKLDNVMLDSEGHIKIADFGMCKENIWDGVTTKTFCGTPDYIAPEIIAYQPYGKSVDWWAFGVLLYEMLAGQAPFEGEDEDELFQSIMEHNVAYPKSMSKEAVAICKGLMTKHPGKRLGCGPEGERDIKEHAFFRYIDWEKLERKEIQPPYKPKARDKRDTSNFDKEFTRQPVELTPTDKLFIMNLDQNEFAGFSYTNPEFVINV
# Chain of Protein kinase C theta type (Homo sapiens) (Q04759 whole entry, looked up): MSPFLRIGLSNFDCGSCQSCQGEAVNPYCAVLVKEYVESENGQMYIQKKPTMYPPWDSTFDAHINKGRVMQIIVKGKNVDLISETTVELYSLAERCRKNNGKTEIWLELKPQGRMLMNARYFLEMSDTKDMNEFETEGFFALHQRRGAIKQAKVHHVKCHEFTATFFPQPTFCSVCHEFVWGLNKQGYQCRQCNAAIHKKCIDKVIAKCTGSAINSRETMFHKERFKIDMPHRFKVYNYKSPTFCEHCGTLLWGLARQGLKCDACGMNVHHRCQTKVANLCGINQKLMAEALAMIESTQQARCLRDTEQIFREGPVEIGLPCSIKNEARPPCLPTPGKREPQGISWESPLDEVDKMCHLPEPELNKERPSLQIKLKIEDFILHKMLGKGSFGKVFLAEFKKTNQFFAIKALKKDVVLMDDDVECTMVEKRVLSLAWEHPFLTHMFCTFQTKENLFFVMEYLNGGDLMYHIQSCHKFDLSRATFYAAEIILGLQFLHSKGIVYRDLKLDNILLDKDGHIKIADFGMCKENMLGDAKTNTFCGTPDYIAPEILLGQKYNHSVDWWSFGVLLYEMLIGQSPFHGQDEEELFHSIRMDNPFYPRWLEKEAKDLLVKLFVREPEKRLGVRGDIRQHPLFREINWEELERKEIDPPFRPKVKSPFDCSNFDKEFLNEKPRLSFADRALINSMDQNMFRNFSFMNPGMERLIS
SMILES,inhibition [1] [%],inhibition [2] [%],inhibition [3] [%],inhibition [4] [%],inhibition [5] [%],inhibition [6] [%],inhibition [7] [%],inhibition [8] [%],inhibition [9] [%],inhibition [10] [%],inhibition [11] [%],inhibition [12] [%],inhibition [13] [%],inhibition [14] [%],inhibition [15] [%],inhibition [16] [%],inhibition [17] [%],inhibition [18] [%],inhibition [19] [%],inhibition [20] [%]
COc1ccc(COc2ccc(Cc3cnc(N)nc3N)cc2OC)cc1,1.69,4.69,1.52,1.05,1.13,3.26,2.56,1.31,-0.03,2.11,0.23,0.94,2.56,0.95,-0.58,2,1.96,0.61,2.03,-0.07
[O-][S+]1CCN(Cc2ccc(-c3ccc4ncnc(Nc5ccc(OCc6ccccc6)c(F)c5)c4c3)o2)CC1,2.01,0.99,0.53,0.47,1.52,-0.89,-0.42,0.68,0.14,-0.39,-0.2,1.01,1.01,0.77,-0.73,0.35,0.5,2.32,4.27,3.5
CN1CCC(C(=O)Nc2n[nH]c3nnc(-c4ccccc4)cc23)CC1,0.14,2.6,1.51,0.67,1.72,1.03,1.27,4.63,5.6,2.25,5.3,2.28,0.85,2.64,3.84,1.32,1.6,5.4,6.32,4.78
Nc1nc(-c2ccc3c(c2)C(=Cc2cc(Br)c(O)c(Br)c2)C(=O)N3)cs1,-1.98,-0.95,-0.7,-0.01,1.51,0.67,0.52,-1.62,-1.96,-2.56,2.01,0.79,0.34,-1.06,0.33,-0.52,1.78,-1.69,-1.78,-2.06
COc1cc2ncn(-c3cc(OCc4ccccc4Cl)c(C(N)=O)s3)c2cc1OC,7.8,-0.08,-0.94,0,1.42,0.65,0.68,1.47,2.19,-0.07,2.36,1.15,0.82,-0.26,0.66,0.93,0.76,0.01,0.57,-0.54
CCn1c(-c2nonc2N)nc2cnc(Oc3cccc(NC(=O)c4ccc(OCCN5CCOCC5)cc4)c3)cc21,2.08,17.5,65.8,3.09,34.1,37.3,64.2,71.2,94.9,13.9,55,23.4,64.9,20,67.4,11.6,42.4,2.46,3.36,3.04
COC(=O)Nc1nc2cc(Oc3ccc(NC(=O)Nc4cccc(C(=O)O)c4)cc3)ccc2[nH]1,2.53,-3.91,0.18,-3.01,-3.65,0.02,1.6,-0.35,3.15,2.38,-0.24,0.47,-1.28,0.18,2.02,-0.5,0.44,-1.35,-1.96,-3.05
Cc1ccc(NC(=O)c2ccnc(N3CCCC3)c2)cc1-c1ccc(C(=O)NCC2CC2)cc1,2.23,-2.06,-0.65,-2.31,-0.77,0.1,-1.68,5.39,2.22,1.09,2.77,2.01,3.68,1.28,3.17,1.24,2.94,3.07,9.98,2.95
Cn1cc(C=C2C(=O)Nc3cccnc32)c2ccccc21,0.63,0.99,1.46,1,1.29,-0.06,-1.44,2.86,-0.57,-1.77,-0.93,0.27,1.58,-0.39,0.22,0.8,0.8,2.63,10.6,3.33
